This passage reports growth results from PubChem BioAssay (NCI).

“And” between values parts separate entries of the source, which are not always exact repeats. Equal entries are not always repeated. The panel holds about 83,000 compounds, 20% with a hit somewhere; the sample as a whole holds those more often.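 The endpoint reported here, percent growth, reads 100 for growth as untreated, 0 for no net growth and -100 for all cells dead.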 The source made the active and inactive calls. Rule for the calls: active = growth percent below 10; inactive = the rest.

Test systems include HOP-92 NSCLC; K-562 leukemia; MALME-3M melanoma; RXF 393 renal; SK-MEL-28 melanoma; SK-MEL-2 melanoma; SN12C renal; TK-10 renal; CAKI-1 renal; A498 renal; RPMI-8226 leukemia; OVCAR-3 ovarian; BT-549 breast; MDA-MB-435 melanoma; HCC-2998 colon; UACC-257 melanoma.
Common to all, as to experiment: NCI-60 one-dose screen, 48 h (100 = growth as untreated, 0 = no growth, -100 = all killed)
What all share (details): 10 µM

Consider `CC(C)(O)/C=C/C(=O)[C@](C)(O)[C@H]1[C@H](O)C[C@@]2(C)[C@H]3CC=C4[C@@H](C[C@H](O)C(=O)C4(C)C)[C@]3(C)C(=O)C[C@]12C`, for which the growth is -36.4% (active) in the assay with HOP-92 NSCLC; 12.1% (inactive) in the assay with K-562 leukemia; -28.3% (active) in the assay with MALME-3M melanoma; -35.3% (active) with RXF 393 renal; -7.52% (active) in the assay on SK-MEL-28 melanoma; -28.2% (active) in the assay with SK-MEL-2 melanoma. The growth was 9.22% (active) with SN12C renal; -33% (active) in the assay with TK-10 renal; -60.5% (active) with CAKI-1 renal; -73.1% (active) in the assay with A498 renal; 3.64% (active) in the assay on RPMI-8226 leukemia; 1% (active) with OVCAR-3 ovarian. In addition, the growth in the assay on BT-549 breast is -24.5% (active); in the assay with MDA-MB-435 melanoma, 9.08% (active); with HCC-2998 colon, 36.1% (inactive).
`CCCCCCCCCC(=O)N[C@@](C)(CC)C(=O)N1CCC[C@H]1C(=O)N[C@@H](CC(C)C)C(=O)N[C@@](C)(CC)C(=O)N[C@@H](CCC(N)=O)C(=O)N[C@H](CCC(N)=O)C(=O)NC(C)(C)C(=O)NC(C)(C)C(=O)N[C@@H](CCC(N)=O)C(=O)N[C@H](CC(C)C)C(=O)N[C@H](CO)CC(C)C`: the growth is -93.1% (active) and -69.1% (active) with HOP-92 NSCLC; -15.6% (active) and 21.9% (inactive) in the assay with K-562 leukemia; -89.7% (active) and -98.6% (active) with MALME-3M melanoma; -89.1% (active) and -89.3% (active) with RXF 393 renal; -88.1% (active) and -80.1% (active) in the assay with UACC-257 melanoma; -97.1% (active) and -100% (active) in the assay on SK-MEL-28 melanoma. Besides, the growth was -90.7% (active) and -86% (active) in the assay on SK-MEL-2 melanoma; -86.9% (active) and -98.8% (active) with SN12C renal; -73.6% (active) and -83.4% (active) in the assay with TK-10 renal; -92.4% (active) and -100% (active) in the assay on CAKI-1 renal; -92.4% (active) and -81.1% (active) in the assay on A498 renal; -53.6% (active) and -31.8% (active) with RPMI-8226 leukemia. Also, the growth in the assay on OVCAR-3 ovarian is -74.5% (active); in the assay with BT-549 breast, -91% (active) and -85.5% (active); in the assay with MDA-MB-435 melanoma, -94% (active) and -97.5% (active); in the assay on HCC-2998 colon, -87.4% (active) and -89.4% (active).
As to `NC1CCc2cc(O)c(O)cc2C1` (stereo not drawn), the growth with K-562 leukemia was 1.68% (active); in the assay with RXF 393 renal it was 81.9% (inactive); in the assay with UACC-257 melanoma, 103% (inactive); in the assay with SK-MEL-28 melanoma it was 87.1% (inactive); in the assay on SK-MEL-2 melanoma, 97.7% (inactive); with SN12C renal, 90.5% (inactive). Besides, the growth was 94.6% (inactive) in the assay with TK-10 renal; 94.1% (inactive) in the assay with CAKI-1 renal; 71.9% (inactive) in the assay with A498 renal; 17.2% (inactive) in the assay with RPMI-8226 leukemia; 101% (inactive) in the assay on OVCAR-3 ovarian; 86.3% (inactive) in the assay with BT-549 breast. Besides, the growth in the assay on MDA-MB-435 melanoma was 81.4% (inactive); in the assay with HCC-2998 colon, 46.2% (inactive).
For `C[C@@H]1C[C@H]2C(=O)O[C@@H](C)C(NC(=O)[C@H](Cc3cc(F)cc(F)c3)NC(=O)Nc3ccc(OS(=O)(=O)F)cc3)C(=O)N3CCC[C@H]3C(=O)N3CCO[C@H](C)[C@H]3C(=O)N[C@@H](CO)C(=O)N2C1` (stereo partly drawn), the growth with HOP-92 NSCLC was 9.16% (active); in the assay on K-562 leukemia it was 20.7% (inactive); in the assay on MALME-3M melanoma, 39% (inactive); in the assay with RXF 393 renal, -5.55% (active); in the assay on UACC-257 melanoma it was 16.2% (inactive); with SK-MEL-28 melanoma, 40.5% (inactive). In addition, the growth with SN12C renal is 21.1% (inactive); with TK-10 renal, 71.7% (inactive); in the assay on CAKI-1 renal it was 39.4% (inactive); in the assay with RPMI-8226 leukemia, 19.7% (inactive); in the assay with BT-549 breast, 22.4% (inactive); with MDA-MB-435 melanoma, 20.8% (inactive). Further, the growth with HCC-2998 colon was 23.9% (inactive).
As to `Cc1ccc(CNc2nc3ccc(OC/C(=C/F)CN)cc3o2)cn1`, the growth is 93.9% (inactive) in the assay on HOP-92 NSCLC; 108% (inactive) in the assay with K-562 leukemia; 105% (inactive) with MALME-3M melanoma; 69.1% (inactive) in the assay with RXF 393 renal; 104% (inactive) with UACC-257 melanoma; 107% (inactive) with SK-MEL-28 melanoma. Also, the growth was 110% (inactive) with SK-MEL-2 melanoma; -37.4% (active) with SN12C renal; 71.9% (inactive) with TK-10 renal; 68.3% (inactive) in the assay with CAKI-1 renal; 58.4% (inactive) with A498 renal; 105% (inactive) in the assay on RPMI-8226 leukemia. In addition, the values for the growth with OVCAR-3 ovarian, with MDA-MB-435 melanoma and in the assay with HCC-2998 colon were 109% (inactive), 99.6% (inactive) and 111% (inactive), respectively.
As to `CCC(C)[C@H]1C(=O)O[C@H](C(C)C)C(=O)N(C)[C@@H](C(C)C)C(=O)O[C@H](C(C)C)C(=O)N(C)[C@@H](C(C)C)C(=O)O[C@H](C(C)C)C(=O)N1C` (stereo partly drawn), the growth is -19% (active) in the assay with HOP-92 NSCLC; 6.74% (active) in the assay with K-562 leukemia; 14.7% (inactive) in the assay with MALME-3M melanoma; 22% (inactive) with RXF 393 renal; 34.4% (inactive) in the assay on SK-MEL-28 melanoma; -2.6% (active) with SK-MEL-2 melanoma. In addition, the growth in the assay on SN12C renal was 7.58% (active); with TK-10 renal, 8.22% (active); with A498 renal, -8.55% (active); in the assay with RPMI-8226 leukemia, -25.6% (active); in the assay on OVCAR-3 ovarian, 19.9% (inactive); with BT-549 breast, 14.2% (inactive). Also, the values for the growth with MDA-MB-435 melanoma and in the assay on HCC-2998 colon were 20% (inactive) and 32.3% (inactive), respectively.
As to `C/C=C/CC(C)C(O)[C@H](NC(=O)[C@@H]1CCCN1C(=O)C(C)(C)NC(=O)CCCCCCC)C(=O)N[C@@](C)(CC)C(=O)N[C@@H](CCC(N)=O)C(=O)N[C@H](CCC(N)=O)C(=O)NC(C)(C)C(=O)NC(C)(C)C(=O)N[C@@H](CCC(N)=O)C(=O)N[C@H](CC(C)C)C(=O)N[C@H](CO)CC(C)C` (stereo partly drawn), the growth in the assay with HOP-92 NSCLC was 106% (inactive) and 29.4% (inactive); with K-562 leukemia, 101% (inactive) and 6.14% (active); in the assay on MALME-3M melanoma it was 109% (inactive) and -65.1% (active); in the assay on RXF 393 renal it was 112% (inactive) and -10.7% (active); in the assay on UACC-257 melanoma it was 106% (inactive) and -33.7% (active); with SK-MEL-28 melanoma, 107% (inactive) and -74.9% (active). Further, the growth is 115% (inactive) and 34% (inactive) with SK-MEL-2 melanoma; 102% (inactive) and 9.5% (active) in the assay with SN12C renal; 115% (inactive) and 28.2% (inactive) in the assay with TK-10 renal; 101% (inactive) and 28.5% (inactive) in the assay on CAKI-1 renal; -7.1% (active) in the assay with A498 renal; 105% (inactive) and -9.85% (active) in the assay with RPMI-8226 leukemia. Further, the growth is 113% (inactive) and 23.8% (inactive) in the assay on OVCAR-3 ovarian; 118% (inactive) and -60.9% (active) with BT-549 breast; 104% (inactive) and -47.4% (active) with MDA-MB-435 melanoma; 114% (inactive) and 24% (inactive) in the assay on HCC-2998 colon.
